The results in this text go back to PubChem BioAssay.

The subject of test [1] is Plasmodium falciparum Sir2 (PF13_0152, Sir2A). The test is described as follows: Plasmodium falciparum Sir2A binding compounds – biochemical, small-molecule microarray, 635 nm fluorescence, primary screen (AID 1098).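 Note: score merges spot fluorescence intensity with its signal-to-noise ratio.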 The conditions noted are these: fluorescence 635 nm, higher = more signal.
Test [2] in a line: probe aDKK1 binding to arrayed compounds – biochemical, biotinylated probe, 635/667 nm fluorescence, primary screen (AID 1099).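 Note: score merges 667nm spot fluorescence with signal to noise across triplicate slides.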 Conditions: small-molecule microarray, higher = more signal.
Test [3] in a line: probe aCHRDL2 binding to arrayed compounds – biochemical, biotinylated probe, 635/667 nm fluorescence, primary screen (AID 1100). Conditions: small-molecule microarray, higher = more signal.
Test [4] can be described thus: change in splice reporter luminescence, either direction, cell-based, HEK293, spliceosome inhibition project, primary screen (AID 1101).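 Note: HEK293 cells carrying a splicing-competent luciferase reporter gene; test concentration not given here.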 The conditions noted are these: HEK293 splicing luciferase reporter, 24 h, higher = more signal, called active from +8 up or from −8 down. Background: Reporter assays use an easily measured gene product as a stand-in for the process of interest.

Test [5] concerns the target Fibroblast growth factor 10 (Homo sapiens) (UniProt O15520). The test is described as follows: compounds binding fibroblast growth factor 10 – biochemical, small-molecule microarray, 635 nm fluorescence, primary screen (AID 1102). Conditions: FGF10 binding, fluorescence 635 nm, higher = more signal.
Test [6] relates to glycogen synthase kinase-3 (GSK3A per assay name; protocol says GSK3B). As to the kind of experiment: compounds binding glycogen synthase kinase-3 – biochemical, small-molecule microarray, 635 nm fluorescence, GSK3A, primary screen (AID 1103). Note: the record names both GSK3A and GSK3B. Conditions: fluorescence 635 nm, higher = more signal.
The target in test [7] is Epidermal growth factor receptor (Homo sapiens) (UniProt P00533). The test is described as follows: compounds binding epidermal growth factor receptor – biochemical, small-molecule microarray, 635 nm fluorescence, primary screen (AID 1104).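 Note: score merges 667 nm emission intensity with spot signal to noise over triplicate slides.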 The conditions noted are these: EGFR binding, higher = more signal.
The target in test [8] is Follistatin-related protein 3 (Homo sapiens) (UniProt O95633). As to the kind of experiment: compounds binding follistatin-related protein 3 – biochemical, small-molecule microarray, 635 nm fluorescence, primary screen (AID 1105).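 Note: score merges emission near 667 nm and signal to noise per printed spot across three slides.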 The conditions noted are these: FSTL3 binding, higher = more signal.
The target of test [9] is Dickkopf-related protein 1 (Homo sapiens) (UniProt O94907). As to the kind of experiment: small molecules binding DKK1 protein – biochemical, small-molecule microarray, 635 nm fluorescence scan, primary screen (AID 1106).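 Note: score merges emission near 667 nm with signal to noise over three replicate slides.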 The conditions noted are these: higher = more signal.
Test [10] relates to Inhibin beta A chain (activin A). The test is described as follows: small molecules binding activin A – biochemical, small-molecule microarray, 635 nm fluorescence scan, primary screen (AID 1107).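 Note: mouse activin A protein probed at 4.33 µg/mL on printed slides; score merges bound-protein fluorescence near 667 nm with spot signal-to-noise.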 Conditions: INHBA, higher = more signal.
For test [11], the system named is Human papillomavirus type 1a protein E7 (residues 44-93). The test is described as follows: small molecules binding HPV E7 44-93 – biochemical, small-molecule microarray, residues 44-93, 635 nm fluorescence, primary screen (AID 1108).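 Note: E7 fragment applied at 1 µg/mL in TBST for 1 h at 4 C; score combines spot fluorescence with its signal to noise ratio.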 Conditions: fluorescence 635 nm, higher = more signal.
Test [12] in a line: hepatitis C replication reporter changes, two-sided – Huh7 cells, luciferase reporter, HCV replication inhibitor project, primary screen (AID 1109).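 Note: huh7 hepatoma cells harbouring a luciferase neomycin HCV replicon reporter; luciferase luminescence as measure of HCV replicon replication; test concentration not given here.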 Conditions: Huh7 HCV replicon luciferase reporter, 48 h; higher = more signal.
The target in test [13] is Left-right determination factor 2 (Homo sapiens) (UniProt O00292). As to the kind of experiment: small molecules binding LEFTY2 protein – biochemical, small-molecule microarray, 635 nm fluorescence scan, primary screen (AID 1110). Conditions: higher = more signal.
The target of test [14] is Calmodulin-1 (Homo sapiens) (UniProt P0DP23). The test is described as follows: small molecules binding calmodulin-1 with EGTA – biochemical, small-molecule microarray, Cy5-labelled CALM1, profiling panel (AID 1111).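 Note: labelled calmodulin applied in Tris saline Tween buffer holding calcium plus EGTA and DTT.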 The conditions noted are these: Cy5-CALM1 binding fluorescence, higher = more signal.
Test [15] has the same target. The test is described as follows: small molecules binding Ca-loaded calmodulin-1 – biochemical, small-molecule microarray, Cy5-labelled CALM1, plus calcium, artefact control for SMM control-protein annotation, profiling panel (AID 1112).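 Note: score merges spot fluorescence with signal to noise from triplicate slides.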 Conditions: Cy5-CALM1 binding fluorescence, higher = more signal.
Test [16] in a line: probe aWnt5a binding to arrayed compounds – biochemical, biotinylated probe, 635/667 nm fluorescence, primary screen (AID 1113).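 Note: score merges 667 nm fluorescence intensity with signal-to-noise per printed feature.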 Conditions: small-molecule microarray, higher = more signal.
A short description of test [17]: probe aShh binding to arrayed compounds – biochemical, biotinylated probe, 635/667 nm fluorescence, primary screen (AID 1114).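 Note: probe is biotin-labelled aShh protein from a stem cell growth factor screen; measures binding of labelled protein to compounds printed on the slide; score merges feature fluorescence at 667 nm with signal-to-noise.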 The conditions noted are these: small-molecule microarray, higher = more signal.
Test [18] in a line: probe aNog binding to arrayed compounds – biochemical, biotinylated probe, 635/667 nm fluorescence, primary screen (AID 1115).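 Note: probe is biotinylated aNog protein used at 0.15 µg/mL for 1 h at 4 C; z-score combines 667 nm fluorescence of each spot with its signal to noise.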 Conditions: small-molecule microarray, higher = more signal.
Test [19] has as its target Torsin-1A-interacting protein 1 (Homo sapiens) (UniProt Q5JTV8). As to the kind of experiment: compound microarray binding of lysate hLAP1 – cell lysate, small-molecule microarray, COS7 lysate, 635/667 nm fluorescence, primary screen (AID 1116). Conditions: 635 nm fluorescence, higher = more signal.
Test [20] has as its target Alpha-bungarotoxin (Bungarus multicinctus) (UniProt P60615). As to the kind of experiment: compounds binding labelled alpha-BTX control protein – biochemical, small-molecule microarray, Alexa647 label, 635/667 nm fluorescence, artefact control for SMM control protein annotation, profiling panel (AID 1117). Conditions: alpha-BTX-A647 binding fluorescence, higher = more signal.

Each structure is given as a SMILES string. Calls of active or inactive are those of the source.

Chain of Follistatin-related protein 3 (Homo sapiens) (O95633 whole entry, looked up): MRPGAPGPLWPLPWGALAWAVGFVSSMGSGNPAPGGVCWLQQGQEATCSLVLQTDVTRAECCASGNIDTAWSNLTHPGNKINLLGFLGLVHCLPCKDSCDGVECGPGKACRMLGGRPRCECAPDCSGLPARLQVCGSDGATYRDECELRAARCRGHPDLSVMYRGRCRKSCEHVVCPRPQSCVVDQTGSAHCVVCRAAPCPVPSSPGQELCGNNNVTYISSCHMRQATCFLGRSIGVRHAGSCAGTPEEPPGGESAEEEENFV
Chain of Fibroblast growth factor 10 (Homo sapiens) (O15520 whole entry, looked up): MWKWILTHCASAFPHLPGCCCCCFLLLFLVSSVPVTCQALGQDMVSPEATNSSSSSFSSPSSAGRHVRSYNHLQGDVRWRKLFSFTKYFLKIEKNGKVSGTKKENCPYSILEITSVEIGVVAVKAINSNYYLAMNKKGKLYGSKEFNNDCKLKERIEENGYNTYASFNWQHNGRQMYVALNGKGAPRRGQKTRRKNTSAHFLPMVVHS
Chain of Epidermal growth factor receptor (Homo sapiens) (P00533 whole entry, looked up): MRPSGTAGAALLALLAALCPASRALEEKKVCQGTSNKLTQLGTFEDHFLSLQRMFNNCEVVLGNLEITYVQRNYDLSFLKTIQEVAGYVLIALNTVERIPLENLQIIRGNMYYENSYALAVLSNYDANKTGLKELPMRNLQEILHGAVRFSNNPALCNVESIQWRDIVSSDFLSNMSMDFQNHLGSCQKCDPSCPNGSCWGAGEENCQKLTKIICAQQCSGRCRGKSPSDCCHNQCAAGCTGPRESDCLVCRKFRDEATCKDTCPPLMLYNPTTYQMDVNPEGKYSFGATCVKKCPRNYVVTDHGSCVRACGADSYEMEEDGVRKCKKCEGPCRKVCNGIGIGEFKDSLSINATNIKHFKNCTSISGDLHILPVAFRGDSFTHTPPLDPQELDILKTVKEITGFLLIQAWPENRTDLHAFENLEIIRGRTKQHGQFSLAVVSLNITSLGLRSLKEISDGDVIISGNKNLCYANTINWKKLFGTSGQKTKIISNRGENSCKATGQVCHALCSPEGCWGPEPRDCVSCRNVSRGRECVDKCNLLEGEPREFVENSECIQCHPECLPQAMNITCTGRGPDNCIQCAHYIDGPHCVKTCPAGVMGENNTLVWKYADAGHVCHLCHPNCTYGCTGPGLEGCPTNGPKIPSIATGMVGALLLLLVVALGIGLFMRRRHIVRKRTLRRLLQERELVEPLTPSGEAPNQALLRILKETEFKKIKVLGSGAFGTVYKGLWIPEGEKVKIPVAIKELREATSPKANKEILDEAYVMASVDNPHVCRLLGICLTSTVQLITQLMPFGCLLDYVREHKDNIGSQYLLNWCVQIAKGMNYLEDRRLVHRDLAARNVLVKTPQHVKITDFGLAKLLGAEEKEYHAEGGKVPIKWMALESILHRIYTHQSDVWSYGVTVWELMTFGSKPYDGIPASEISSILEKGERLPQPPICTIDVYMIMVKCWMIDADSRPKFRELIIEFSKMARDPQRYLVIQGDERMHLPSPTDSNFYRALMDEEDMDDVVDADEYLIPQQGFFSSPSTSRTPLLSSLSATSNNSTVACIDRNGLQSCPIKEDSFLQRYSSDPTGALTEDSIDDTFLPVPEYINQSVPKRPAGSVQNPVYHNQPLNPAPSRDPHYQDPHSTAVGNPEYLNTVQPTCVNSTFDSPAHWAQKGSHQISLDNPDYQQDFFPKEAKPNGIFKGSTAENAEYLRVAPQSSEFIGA
Chain of Torsin-1A-interacting protein 1 (Homo sapiens) (Q5JTV8 whole entry, looked up): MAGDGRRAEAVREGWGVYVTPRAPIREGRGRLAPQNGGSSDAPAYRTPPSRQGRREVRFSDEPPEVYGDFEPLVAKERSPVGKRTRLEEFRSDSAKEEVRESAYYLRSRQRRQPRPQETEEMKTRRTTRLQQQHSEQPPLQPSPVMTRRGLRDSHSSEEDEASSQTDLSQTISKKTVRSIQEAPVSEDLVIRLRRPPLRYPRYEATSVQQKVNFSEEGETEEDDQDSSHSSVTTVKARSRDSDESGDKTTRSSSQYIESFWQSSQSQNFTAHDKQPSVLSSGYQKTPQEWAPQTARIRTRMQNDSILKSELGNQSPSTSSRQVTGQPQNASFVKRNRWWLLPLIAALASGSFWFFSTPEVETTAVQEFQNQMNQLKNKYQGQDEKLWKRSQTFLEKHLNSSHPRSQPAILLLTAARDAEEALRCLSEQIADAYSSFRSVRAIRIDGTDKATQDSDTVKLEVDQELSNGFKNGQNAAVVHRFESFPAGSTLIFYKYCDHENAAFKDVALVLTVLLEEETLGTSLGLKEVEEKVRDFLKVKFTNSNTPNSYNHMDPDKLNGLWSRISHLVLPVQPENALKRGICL
Chain of Left-right determination factor 2 (Homo sapiens) (O00292 whole entry, looked up): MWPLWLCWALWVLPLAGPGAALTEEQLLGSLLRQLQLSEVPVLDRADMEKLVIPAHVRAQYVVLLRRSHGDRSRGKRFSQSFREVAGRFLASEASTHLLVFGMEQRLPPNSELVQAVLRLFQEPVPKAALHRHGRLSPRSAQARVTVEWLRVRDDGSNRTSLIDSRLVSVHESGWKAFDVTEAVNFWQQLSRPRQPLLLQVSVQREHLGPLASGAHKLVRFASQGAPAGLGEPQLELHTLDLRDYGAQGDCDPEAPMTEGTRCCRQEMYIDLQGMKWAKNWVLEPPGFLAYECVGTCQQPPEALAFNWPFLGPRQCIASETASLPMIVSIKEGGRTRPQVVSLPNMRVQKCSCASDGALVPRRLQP
Chain of Alpha-bungarotoxin (Bungarus multicinctus) (P60615 whole entry, looked up): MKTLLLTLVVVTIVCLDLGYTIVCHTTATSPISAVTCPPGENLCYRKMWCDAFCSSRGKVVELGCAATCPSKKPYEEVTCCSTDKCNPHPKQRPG
Chain of Dickkopf-related protein 1 (Homo sapiens) (O94907 whole entry, looked up): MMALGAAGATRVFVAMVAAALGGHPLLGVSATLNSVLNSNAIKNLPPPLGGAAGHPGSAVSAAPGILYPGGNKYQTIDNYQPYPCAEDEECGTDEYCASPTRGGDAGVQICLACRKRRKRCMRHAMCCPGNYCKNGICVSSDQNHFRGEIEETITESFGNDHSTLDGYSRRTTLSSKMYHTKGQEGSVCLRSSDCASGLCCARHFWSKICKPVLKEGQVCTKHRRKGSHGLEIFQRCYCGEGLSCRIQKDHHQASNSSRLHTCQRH

In the case of `CCCN1C(=O)[C@]2(CCC(=O)OC(C)(C)C)N=C(c3ccc(OCCCO)cc3)O[C@@H]2c2ccccc21`, the composite z-score in test [1] was 0.715; in [2], 0.173; in test [3], 1.16; in test [5], 1.31; in test [6], 1.21; in test [7], -0.413. The composite z-score in [8] was 0.299; in test [9] it was -0.175; in [10], 1.31; in test [11], 1.17; in test [13], -0.399; in test [14], -0.0977. Besides, the composite z-score was -0.148 in test [15]; -0.124 in test [16]; 0.0469 in test [17]; 0.175 in test [18]; 3.34 in test [19]; 0.28 in [20]. Moreover, the z-score is 0.0554 (inactive) in test [4] and -2.87 in [12].

Regarding `C=C(CCCC)C(=O)CC[C@@H](OC(=O)c1ccccc1-c1ccccc1C(=O)O)c1ccccc1OCCO`, the composite z-score in [1] was 0.776; in [2] it was -0.286; in test [3], -0.543; in [5] it was 1.27; in [6], -0.121; in test [7], -0.215. The composite z-score in test [8] is 0.27; in test [9], 0.373; in test [10], 0.959; in test [11] it was 1.19; in [13] it was 0.0268; in test [14], 0.525. In addition, the composite z-score in test [15] is -0.954; in test [16], -0.096; in test [17], -0.0904; in test [18], -0.147; in test [19], 2.43; in [20], 0.16. Besides, the z-score in test [4] is 2.3 (inactive); in [12] it was -2.84.

Take `COc1cc(CO)cc(I)c1O[C@H]1C=C(C(=O)NCCO)C[C@@H]2O[C@H]12`: the composite z-score in test [1] came out at 0.6; in test [2], 0.298; in test [3], 0.0558; in [5], 1.77; in test [6], 1.33; in test [7], 0.989. Moreover, the composite z-score in [8] amounted to 1.45; in [9], 1.34; in test [10] it was 0.643; in [11] it was 1.4; in [13] it was 0.873; in test [14], 3.38. Further, the composite z-score in test [15] is 1.48; in [16] it was 0.055; in test [17], -0.352; in test [18], -0.646; in test [19], 1.94; in test [20] it was 2.81. The z-score in [4] was 1 (inactive); in [12], -1.32.

In the case of `CC(C)NC(=O)[C@@H]1c2ccccc2C(=O)N(Cc2ccc(OC(F)(F)F)cc2)[C@H]1c1ccc(CO)cc1`, the composite z-score in [1] was determined as 0.471; in [2], 1.21; in test [3], 0.696; in test [5], 1.25; in [6], 1.3; in test [7], 0.272. In addition, the composite z-score in [8] came out at 1.37; in [9], 0.657; in test [10], 0.237; in test [11], 0.973; in test [13] it was 0.39; in [14], 0.1. The composite z-score in test [15] was -0.126; in [16], 0.265; in test [17] it was 0.637; in [18], -0.486; in test [19], 0.673; in test [20], 0.589. Moreover, the z-score is -0.211 (inactive) in test [4] and -0.779 in [12].

In the case of `CN(C)CCCNC(=O)[C@@H]1c2ccccc2C(=O)N(Cc2ccccc2C(F)(F)F)[C@H]1c1ccc(CO)cc1`, the composite z-score in [1] was -0.722; in [2], 0.908; in test [3], 0.706; in test [5], -0.728; in test [6], 0.355; in test [7], -0.899. In addition, the composite z-score in test [8] was -0.58; in test [9], -0.759; in [10], 0.764; in test [11], -0.242; in test [13], -1.42; in [14], -0.206. Further, the composite z-score is -0.263 in [15]; -0.1 in test [16]; -0.138 in test [17]; -0.163 in test [18]; 0.689 in [19]; 0.542 in test [20]. Further, the z-score in [4] was 0.0896 (inactive); in test [12], -1.68.
